From PubChem BioAssay AID624168 (Sanford-Burnham Center for Chemical Genomics, 2012)
Out of some 360,000 compounds screened, about 800 (0.22%) were called active. Many of the other results were omitted from the sample, so actives are more common in it than they were. A number with no mark means an inactive call.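 Rule for the calls: active = activation of at least 8% versus controls, or a plate z-score of at least 8; inactive = the rest.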

Test: compounds raising alpha-dystroglycan glycosylation – uHTS, Pro5-aDG cells, AlphaScreen, primary screen (AID 624168);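 note: Pro5 are CHO cells carrying HIG-tagged alpha-DG that lacks glycosylation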
Conditions: alpha-DG glycosylation AlphaScreen (IIH6), at 10 µM, hits give high values; 0% Pro5, 100% B10-LARGE cell signal unless noted

Structure (SMILES)	activation
Cc1nc2ccccn2c1P(=S)(N1CCCCC1)N1CCCCC1	-0.2% [setting not given]
COC(=O)C1=C(c2ccc(F)cc2OCc2ccccc2)C[C@@H]2CC[C@H]1N2C(=O)NCc1ccc(Cl)cc1	0.6%
CNCC(O)c1cc(F)c(OCc2ccccc2)c(OCc2ccccc2)c1F (stereo not given)	7.7% (active)
Cc1ccc(C2CN(C)CC2C(=O)c2ccc(F)cc2)cc1 (stereo not given)	0% [setting not given]
COc1cc(C(=O)N2Cc3ccc(Br)cc3-n3nncc3C2)cc(OC)c1OC	-0.2%
